Bioassay records from PubChem BioAssay.
FBA Mtb inh = Mtb fructose-bisphosphate aldolase inhibition | purified M. tuberculosis FBA, fluorescence read-out | 360,000 tested, 2.3% active | P9WQA3 | AID 588726 | inhibition, % at 1 µM;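 also: 0% = vehicle and 100% = reference inhibitor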
Target sequence (P9WQA3 whole entry, looked up): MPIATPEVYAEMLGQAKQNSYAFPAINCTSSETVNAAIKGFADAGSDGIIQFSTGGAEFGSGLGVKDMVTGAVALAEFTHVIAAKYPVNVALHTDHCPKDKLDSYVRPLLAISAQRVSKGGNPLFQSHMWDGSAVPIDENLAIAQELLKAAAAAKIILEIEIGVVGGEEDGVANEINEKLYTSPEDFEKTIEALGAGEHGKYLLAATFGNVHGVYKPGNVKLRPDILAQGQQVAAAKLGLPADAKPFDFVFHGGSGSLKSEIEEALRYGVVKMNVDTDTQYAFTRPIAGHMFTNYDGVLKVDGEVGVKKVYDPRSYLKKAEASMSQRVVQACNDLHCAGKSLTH
Mtb UGM inh = blocks M. tuberculosis UGM enzyme. purified UGM, fluorescence polarization probe displacement. inhibition, % at 10 µM. 320,000 tested, 0.06% active; in the data active = inhibition above about 10%, passing the limit was not always enough
Rv3671c inh = inhibits the M. tuberculosis serine protease Rv3671c; P9WHR9; 320,000 tested, 0.048% active; AID 2606; inhibition, % at 5.96 µM; in the data active = inhibition above about 38%;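 also: extracellular domain of Rv3671c used as enzyme; 0% = enzyme with DMSO and 100% = no enzyme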
RecA splice inh = blocks M. tuberculosis RecA intein splicing; P9WHJ3; cell-free RecA intein splicing, fluorescence; inhibition, % (concentration not given with the values); 290,000 tested, 0.75% active; AID 2221; in the data active = inhibition above about 30%;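 also: 0% = vehicle wells and 100% = reference inhibitor control wells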
Mtb betalactam = beta-lactam sensitization of Mtb H37Rv; M. tuberculosis H37Rv growth with meropenem, percent inhibition; inhibition, % at 25 µM; AID 434955; 330,000 tested, 0.27% active; call rule not given here;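 also: growth measured after seven days incubation then overnight dye step; 0% = bacteria only wells and 100% = bacteria with antibiotic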
GDH-TPI counter-1 = counter-screen for M. tuberculosis FBA inhibitors: GDH-TPI coupled enzymes; GDH-TPI coupled enzyme counterscreen, NADH absorbance; inhibition, % at 4.8 µM; 360,000 tested, 1.2% active; AID 588335; in the data active = inhibition above about 30%;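 also: 0% = DMSO wells and 100% = wells lacking the enzyme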
Mtb FBA confirm = confirmation of M. tuberculosis fructose-bisphosphate aldolase inhibitors; purified M. tuberculosis FBA, fluorescence read-out; 5,600 tested, 78% active; AID 651616; shares compounds with FBA Mtb inh; inhibition, % at 1 µM;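 also: 0% = vehicle wells and 100% = reference inhibitor wells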
GDH-TPI counter-2 = GDH-TPI inhibition counter-screen for FBA inhibitors; shares compounds with FBA Mtb inh; inhibition, % at 1 µM; GDH-TPI coupled enzyme counterscreen, fluorescence; 5,600 tested, 81% active; in the data active = inhibition above about 10%
An asterisk follows results filed as active. Hits are enriched below; roughly 4% of the tested compounds scored in any of these assays. Rule as the data show it, unless noted: active = inhibition above about 27%; inactive = the rest.

What do the screens show for `COc1ccc(-c2nn(-c3ccccc3)cc2N)cc1`?
FBA Mtb inh: 93*; Mtb UGM inh: 0; Rv3671c inh: -6; RecA splice inh: 7; Mtb betalactam: 1; GDH-TPI counter-1: 6; Mtb FBA confirm: active; GDH-TPI counter-2: active

Results for CC1=CC(=O)C=CC1=Nc1ccc(N(C)C)cc1 ?
FBA Mtb inh: -1

How did CC(C)c1ccc(O)c(NC(=S)NC(=O)c2ccc3c(c2)OCO3)c1 do in these assays?
FBA Mtb inh: 1; Mtb UGM inh: -2; Rv3671c inh: -9; RecA splice inh: 3; Mtb betalactam: 94; GDH-TPI counter-1: 6

What do the screens show for `CCCNC(=O)c1ccc2nc(-c3ccccc3)c(-c3ccccc3)nc2c1`?
FBA Mtb inh: 31*; Mtb UGM inh: 0; Rv3671c inh: -4; RecA splice inh: 0; Mtb betalactam: 63; GDH-TPI counter-1: 20; Mtb FBA confirm: 62*; GDH-TPI counter-2: 41*

How did CCN(CC(=O)NC1CCS(=O)(=O)C1)C(=O)c1ccc(OC)c([N+](=O)[O-])c1 (configuration not stated) do in these assays?
FBA Mtb inh: -1; Mtb UGM inh: 0; Rv3671c inh: -2; Mtb betalactam: -1; GDH-TPI counter-1: 9

What do the screens show for `COc1ccc(-c2cnc(C(N)=O)c(=O)[nH]2)cc1`?
FBA Mtb inh: 65*; GDH-TPI counter-1: 14; Mtb FBA confirm: 71*; GDH-TPI counter-2: 60*

How did COc1cccc(-c2cc3nc(-c4ccccc4)cc(N4CCCC(O)C4)n3n2)c1 (configuration not stated) do in these assays?
FBA Mtb inh: 102*; Mtb UGM inh: 0; Rv3671c inh: -26; RecA splice inh: 9; Mtb betalactam: 98; GDH-TPI counter-1: 9; Mtb FBA confirm: 199*; GDH-TPI counter-2: 141*

How did CCCc1cc(=O)oc2cc(C)cc(OCC(=O)NCc3ccccn3)c12 do in these assays?
FBA Mtb inh: 55*; Mtb UGM inh: 0; Rv3671c inh: 4; RecA splice inh: -1; Mtb betalactam: 4; GDH-TPI counter-1: 6; Mtb FBA confirm: 28*; GDH-TPI counter-2: 32*

How did CC(=O)c1c(C)nc2ccccc2c1N do in these assays?
FBA Mtb inh: 0; Mtb UGM inh: 0; Rv3671c inh: 3; RecA splice inh: 0; Mtb betalactam: -2; GDH-TPI counter-1: 16

Results for CC1(C(=O)NS(=O)(=O)C2CC2)CCCN(C(=O)c2ccccc2OC(F)(F)F)C1 (configuration not stated) ?
FBA Mtb inh: 4; GDH-TPI counter-1: -2

What do the screens show for `Cc1ccc(/C=N/NC(=O)CNC(=O)c2ccc(S(=O)(=O)N3CCCC3)cc2)o1`?
FBA Mtb inh: -5; Mtb UGM inh: -2; Rv3671c inh: -3; RecA splice inh: 3; Mtb betalactam: -3; GDH-TPI counter-1: 11

Results for COc1cc(CCN(C(=O)c2cccc(S(C)(=O)=O)c2)C(CCc2ccccc2)c2nc3ccccc3[nH]2)cc(OC)c1 (configuration not stated) ?
FBA Mtb inh: -1

What do the screens show for `CC1=NN(c2ccccc2)C(=O)/C1=C/c1c(O)[nH]c(=S)[nH]c1=O`?
FBA Mtb inh: -1; Mtb UGM inh: 0; Rv3671c inh: -5; RecA splice inh: 20; Mtb betalactam: 78; GDH-TPI counter-1: -2

What do the screens show for `CC(=O)Oc1ccc2c(C)cc(=O)[nH]c2c1`?
FBA Mtb inh: 58*; Mtb UGM inh: -3; Rv3671c inh: 7; RecA splice inh: 9; Mtb betalactam: 73; GDH-TPI counter-1: 8; Mtb FBA confirm: 10; GDH-TPI counter-2: -3

What do the screens show for `c1ccc2[nH]c(CN3CCOCC3)nc2c1`?
FBA Mtb inh: 2; Mtb UGM inh: 1; Rv3671c inh: 4; RecA splice inh: -5; Mtb betalactam: 3; GDH-TPI counter-1: 11

Results for Cc1cc(OC(C)C(=O)NCc2cccnc2)c2c3c(c(=O)oc2c1)CCC3 (configuration not stated) ?
FBA Mtb inh: 21; Mtb UGM inh: -1; Rv3671c inh: -7; RecA splice inh: -1; Mtb betalactam: 4; GDH-TPI counter-1: 6

How did COc1ccc(OC)c(-c2nnc(-c3ccc(C)o3)o2)c1 do in these assays?
FBA Mtb inh: 103*; Mtb UGM inh: 2; Rv3671c inh: -5; RecA splice inh: 0; Mtb betalactam: -4; GDH-TPI counter-1: 24; Mtb FBA confirm: 101*; GDH-TPI counter-2: 84*

What do the screens show for `COc1ccc2oc(C(=O)OCC(=O)Nc3ccccc3)c(C)c2c1`?
FBA Mtb inh: 33*; Mtb UGM inh: -1; Rv3671c inh: -8; RecA splice inh: -2; Mtb betalactam: -6; GDH-TPI counter-1: 5; Mtb FBA confirm: active; GDH-TPI counter-2: 168*

What do the screens show for `CN(C(=O)COC(=O)CCCN1C(=O)c2cccc3cccc(c23)C1=O)C1CCS(=O)(=O)C1` (configuration not stated)?
FBA Mtb inh: 29*; Mtb UGM inh: -2; Rv3671c inh: 3; RecA splice inh: -1; Mtb betalactam: -6; GDH-TPI counter-1: 13; Mtb FBA confirm: 144*; GDH-TPI counter-2: 100*

What do the screens show for `COc1cc(/C=C/C(=O)OCC(=O)NCCN2C(=O)CSC2=O)ccc1OCC#N`?
FBA Mtb inh: 13; Mtb UGM inh: -2; Rv3671c inh: -6; Mtb betalactam: -2; GDH-TPI counter-1: 14

How did CCOC(=O)C1=CN(Cc2ccc(OC)cc2)C=C(C(=O)OCC)C1c1cccs1 do in these assays?
FBA Mtb inh: 32*; Mtb UGM inh: 0; Rv3671c inh: -1; RecA splice inh: -14; Mtb betalactam: 5; GDH-TPI counter-1: 5; Mtb FBA confirm: 151*; GDH-TPI counter-2: 136*

How did Cc1ccc(/C=N/Nc2nc(N3CCCCC3)nc(N3CCCCC3)n2)o1 do in these assays?
FBA Mtb inh: 1; Mtb UGM inh: 0; Rv3671c inh: 4; RecA splice inh: -1; Mtb betalactam: -2; GDH-TPI counter-1: 16

What do the screens show for `Cc1cc(=O)oc2c(C)c(OCC(=O)N3CCN(C(=O)C4COc5ccccc5O4)CC3)ccc12` (configuration not stated)?
FBA Mtb inh: 32*; Mtb UGM inh: 1; Rv3671c inh: -7; RecA splice inh: -1; Mtb betalactam: 69; GDH-TPI counter-1: 17; Mtb FBA confirm: 136*; GDH-TPI counter-2: 118*

What do the screens show for `CCC1(CC(C)C)SC(N)=NC1=O` (configuration not stated)?
FBA Mtb inh: 0; GDH-TPI counter-1: 4
